Experimental data taken from PubChem BioAssay (NCI).
About 83,000 compounds went through this panel and 20% of them were active in at least one assay; those are over-represented in the sample as a whole.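 Step 1: grow cells in 96-well plates. Step 2: add test compound at a single concentration. Step 3: incubate 48 h. Step 4: record percent growth.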 Values without a mark were called inactive. Activity calls are given as the source filed them. How the source made its calls: active means growth percent below 10; inactive means the rest.

Columns and labels:
Assay in all cases: NCI-60 one-dose screen, 48 h (100 = growth as untreated, 0 = no growth, -100 = all killed)
Conditions in all cases: 10 µM unless noted
NCI-H23 lung = test system: NCI-H23 lung
NCI-H226 lung = test system: NCI-H226 lung
NCI-H322M lung = test system: NCI-H322M lung
HOP-62 NSCLC = test system: HOP-62 NSCLC
NCI-H460 lung = test system: NCI-H460 lung
A549/ATCC NSCLC = test system: A549/ATCC NSCLC
786-0 renal = test system: 786-0 renal
COLO 205 colon = test system: COLO 205 colon
DU-145 prostate = test system: DU-145 prostate
K-562 leukemia = test system: K-562 leukemia
MALME-3M melanoma = test system: MALME-3M melanoma
MDA-MB-231 breast = test system: MDA-MB-231 breast
SF-268 CNS = test system: SF-268 CNS
SF-295 CNS = test system: SF-295 CNS
SF-539 CNS = test system: SF-539 CNS
UACC-257 melanoma = test system: UACC-257 melanoma
M14 melanoma = test system: M14 melanoma
HOP-92 NSCLC = test system: HOP-92 NSCLC
NCI-H522 lung = test system: NCI-H522 lung
RXF 393 renal = test system: RXF 393 renal

| Structure (SMILES) | growth (NCI-H23 lung) | growth (NCI-H226 lung) | growth (NCI-H322M lung) | growth (HOP-62 NSCLC) | growth (NCI-H460 lung) | growth (A549/ATCC NSCLC) | growth (786-0 renal) | growth (COLO 205 colon) | growth (DU-145 prostate) | growth (K-562 leukemia) | growth (MALME-3M melanoma) | growth (MDA-MB-231 breast) | growth (SF-268 CNS) | growth (SF-295 CNS) | growth (SF-539 CNS) | growth (UACC-257 melanoma) | growth (M14 melanoma) | growth (HOP-92 NSCLC) | growth (NCI-H522 lung) | growth (RXF 393 renal) |
| --- | --- | --- | --- | --- | --- | --- | --- | --- | --- | --- | --- | --- | --- | --- | --- | --- | --- | --- | --- | --- |
| O=c1cc(-c2ccccc2)oc2cc(OCCCC[P+](c3ccccc3)(c3ccccc3)c3ccccc3)cc(O)c12 | -93% (active) | -29% (active) | -100% (active) | -63.6% (active) | -75.8% (active) | -56% (active) | -69.5% (active) | -56.3% (active) | -94.8% (active) | -24.1% (active) | -88% (active) | -32.2% (active) | -59% (active) | -96.1% (active) | -95.7% (active) | -91% (active) | -70.1% (active) | – | – | – |
| COc1cc(NC(=O)c2cccc(C3CCc4c(cc(OC)c(OC)c4OC)O3)c2)cc(OC)c1OC (stereo not drawn) | 36.9% | 21.4% | – | 30.6% | 29.1% | 19.5% | 24.3% | 3.7% (active) | 11.6% | 15% | 21% | 28.3% | 73.1% | 8.61% (active) | -8.73% (active) | 33.7% | 22.2% | 52.4% | -9.86% (active) | 47.4% |
| COc1c(F)ccc(C(=O)Nc2ccc3nc(NC(=O)C4CCCN(S(=O)(=O)c5cccc(Br)c5)C4)sc3c2)c1F (stereo not drawn) | 96.3% | 88.4% | – | 107% | 80.3% | 75.6% | 70% | 86.4% | 91.4% | 60.2% | 99.4% | 90.7% | 69.7% | 84.5% | 74.5% | 92.4% | 87.2% | – | 78.9% | -3.33% (active) |
| COc1ccc(-c2nc3cc(C)ccc3n2CC(=O)N=Nc2c(O)[nH]c3ccc(Br)cc23)cc1 | -45.5% (active) | -13.4% (active) | – | -49.7% (active) | 8.15% (active) | -68.6% (active) | 25.6% | -47.2% (active) | 16.1% | 9.75% (active) | -59.4% (active) | -28.1% (active) | 23% | -61.4% (active) | -67.1% (active) | 1.58% (active) | -58.2% (active) | – | 25% | -52.7% (active) |
| O=C(NN1C(=O)/C(=C/C=C/c2ccc([N+](=O)[O-])o2)SC1=S)c1cccc(O)c1 | -89% (active) | -92.2% (active) | -66.9% (active) | -73.5% (active) | -49.3% (active) | -67.4% (active) | -91.5% (active) | -79.7% (active) | -99.2% (active) | 6.17% (active) | -99.2% (active) | -98.4% (active) | -91.3% (active) | -40.1% (active) | -100% (active) | -85.2% (active) | -89% (active) | – | – | -89.6% (active) |
| Cc1ncsc1-c1ccc(CNC(=O)[C@@H]2C[C@@H](O)CN2C(=O)[C@@H](NC(=O)C2(F)CC2)C(C)(C)C)c(OCCOCCOCCOCCOc2nc(Nc3cc(S(C)(=O)=O)ccc3N[C@@H](c3cccc4c3OC(F)(F)O4)c3ncccc3Cl)nc(N3CCNCC3)n2)c1 | 85.3% | 71.5% | 82.3% | 90.6% | 87.3% | 103% | 97.7% | 89.8% | 69% | 23.1% | 41.4% | – | 65.7% | 101% | 70.1% | 94.4% | 97.5% | – | – | 65.3% |
| COc1cccc(COc2ccc(NC(=O)Nc3ccc(Cl)c(C(F)(F)F)c3)cc2)c1 | 21.1% | 43.2% | – | 34.3% | 17.5% | 16% | 34.5% | 46.2% | 44.6% | 27.1% | 1.5% (active) | 52% | 71.1% | 19.7% | 49.6% | 60.9% | 62.6% | 6.12% (active) | 22.1% | 51.7% |
| Cc1ccc2c(c1)nc(-c1ccccc1)n2CC(=O)N=Nc1c(O)[nH]c2ccc(Br)cc12 | -80.1% (active) | -72.4% (active) | -46.4% (active) | -58.7% (active) | -22.4% (active) | -45.4% (active) | -88.1% (active) | -63% (active) | -10.8% (active) | -7.04% (active) | -85.7% (active) | -76.4% (active) | 0.768% (active) | -80.6% (active) | -91.1% (active) | -51.5% (active) | -54.6% (active) | – | – | -79.9% (active) |
| CSc1ccc(C(=O)Nc2ccc3nn(/C(C#N)=C/c4ccccn4)nc3c2)cc1 | -84% (active) | -59.2% (active) | – | -46.2% (active) | -54.9% (active) | 10.6% | -95.5% (active) | -86.1% (active) | -97% (active) | -1.86% (active) | -82.1% (active) | – | -26.3% (active) | -49% (active) | -88.3% (active) | -67.6% (active) | -76.8% (active) | -48.5% (active) | -87.9% (active) | -94.6% (active) |
| CCCCCCCCc1ccc(C(=O)Nc2cccc(P(=O)(O)O)c2)cc1 | 96.7% | 97.4% | – | 111% | 107% | 99.9% | 104% | 113% | 107% | 97.6% | 106% | 116% | 107% | 96.5% | 97.4% | 97.1% | 96.2% | 114% | 112% | 129% |
| CCCCSc1nc(Nc2ccc(S(N)(=O)=O)cc2)c(C#N)c(-c2cc(OC)c(OC)c(OC)c2)n1 | 82.9% | 59.3% | – | 81.4% | 35.9% | 32.2% | 57.1% | 39.8% | 54.1% | 3.62% (active) | 8.31% (active) | 42.5% | 60.7% | 24.2% | 38.1% | 61.7% | 33.3% | – | 63.2% | 32.8% |
| CCC(C)(C)c1ccc(OCCCCCCN2CCN(c3ccncc3)CC2)cc1 | 1.24% (active) | 35.6% | – | 35.1% | -29.7% (active) | 32.8% | -79% (active) | -84.4% (active) | 35.5% | -24.8% (active) | -94.7% (active) | -77.6% (active) | 50.5% | -78% (active) | -72.4% (active) | 18.4% | -68.7% (active) | -27.8% (active) | 8.93% (active) | -62.5% (active) |
| COc1ccc(/C=C/c2n(Cc3ccc4ccccc4c3)c3ccccc3[n+]2Cc2ccc3ccccc3c2)cc1 | -92.2% (active) | -45% (active) | – | -76.4% (active) | -85.6% (active) | -88.5% (active) | -85.7% (active) | -86.8% (active) | -93.1% (active) | 1.11% (active) | -85.7% (active) | -86.5% (active) | -80.5% (active) | -95.8% (active) | -95.5% (active) | -91.7% (active) | -88.3% (active) | – | -91% (active) | -74.7% (active) |
| COc1cc2c3c(n(CCCN4CCC[C@@H]4CO)c(=O)c2cc1OC)-c1cc2c(cc1C3=O)OCO2 | -85.7% (active) | -66.5% (active) | – | -53.3% (active) | -71.8% (active) | -83.3% (active) | -86.3% (active) | -68.3% (active) | -100% (active) | 2.24% (active) | -85.6% (active) | -93.3% (active) | -60.8% (active) | -86% (active) | -98.2% (active) | 71.2% | -85.9% (active) | – | -82.1% (active) | -66.5% (active) |
| O=C(/C=C/c1ccc(-c2ccccc2)cc1)c1nc2ccccc2n1Cc1ccc(Br)cc1 | 24.7% | 24.3% | – | 56.4% | 16.8% | 64.7% | 39.3% | 76.7% | 80.5% | 36% | 44% | – | 62.9% | 21.9% | 17.7% | 67.4% | 74% | 40.1% | 71% | 35.3% |
| N#Cc1c(-c2cccnc2)cc(-c2ccc3ccccc3c2)[nH]c1=O | 77% | 81.9% | – | 91.8% | 83.7% | 85.1% | 11.9% | 115% | 80.2% | 86.6% | 94.8% | – | 71.7% | 71.4% | 7.22% (active) | 105% | 116% | 78.5% | 66.2% | 50.6% |
| Cn1cc(-c2cc(N)n3nc(-c4cn(C)c5ncccc45)cc3n2)c2cccnc21 | -33.1% (active) | 86.5% | 104% | 86.1% | 79.5% | 51.9% | 81.9% | 43.7% | 83.2% | 5.55% (active) | 97.3% | -22.4% (active) | 92.7% | 62.6% | 84.2% | 100% | 93.1% | – | – | 58.8% |
